PLC-gamma1 inh: blocks human PLC-gamma1 enzyme activity; actives 0.84% (n = 370,000); inhibition, % at 12.2 µM; purified PLC-gamma1, fluorogenic substrate, fluorescence; in the data active = inhibition above about 9.5%
sPLA2-III inh: Inhibits HGIII-sPLA2 liposome hydrolysis, primary screen | QFRET BODIPY PC-A2 liposome hydrolysis, fluorescence | inhibition, % at 12.2 µM | actives 0.56% (n = 370,000) | AID 743126;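 active = inhibition above mean plus 3 SD of compounds lying within the high and low control bounds, cut at about 19% in these data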;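 note: 0% = median of test compound wells and 100% = no enzyme DMSO wells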
Target sequence (Q9NZ20 whole entry, looked up): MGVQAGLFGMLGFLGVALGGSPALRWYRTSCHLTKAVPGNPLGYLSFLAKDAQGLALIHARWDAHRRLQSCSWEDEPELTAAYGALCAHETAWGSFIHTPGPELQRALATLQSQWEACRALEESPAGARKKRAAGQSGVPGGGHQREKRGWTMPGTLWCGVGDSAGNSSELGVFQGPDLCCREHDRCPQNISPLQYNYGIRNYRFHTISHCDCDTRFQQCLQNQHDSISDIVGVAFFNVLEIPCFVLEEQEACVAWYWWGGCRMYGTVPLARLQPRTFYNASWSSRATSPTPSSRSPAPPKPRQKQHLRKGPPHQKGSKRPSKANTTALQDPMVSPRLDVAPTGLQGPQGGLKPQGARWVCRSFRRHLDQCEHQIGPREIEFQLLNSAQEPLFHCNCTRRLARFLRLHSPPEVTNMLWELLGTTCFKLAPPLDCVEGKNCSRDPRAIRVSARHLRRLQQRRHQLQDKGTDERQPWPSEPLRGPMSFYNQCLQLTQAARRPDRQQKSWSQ
proKLK7 act: activates the human kallikrein-7 zymogen; P49862; purified proKLK7, EDANS-DABCYL substrate fluorescence; 100% is mature enzyme control, 0% vehicle; activation, % at 7 µM; actives 0.9% (n = 370,000);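 active = activation above the mean of all tested compounds plus 3 SD, computed per campaign excluding outliers beyond control limits, cut at about 13% in these data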
ADAM17 inh: inhibitors of human ADAM17; recombinant ADAM17, EDANS/DABCYL FRET peptide cleavage; inhibition, % at 6.95 µM; AID 720648; actives 0.83% (n = 370,000); P78536;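 active = inhibition above the mean of compounds lying between control limits plus 3 SD, set per campaign, cut at about 8.5% in these data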;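 note: 0% = DMSO-only wells as the low control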
PLCb3 inh: blocks human PLC-beta3 enzyme activity | actives 0.18% (n = 370,000) | Q01970 | Purified PLC-beta3, fluorogenic substrate, fluorescence | inhibition, % at 12.2 µM; in the data active = inhibition above about 11%;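 note: 0% = median of compound wells on plate and 100% = full blocker control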
ADAM10 inh: inhibits human ADAM10; O14672; inhibition, % at 7 µM; actives 0.62% (n = 370,000); recombinant ADAM10, EDANS/DABCYL FRET peptide cleavage, 3 h;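 active = inhibition above a per-campaign cutoff equal to the mean of compounds falling between control-based bounds plus 3 SD, cut at about 20% in these data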;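 note: 0% = DMSO wells while the 100% control is not disclosed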
sPLA2 confirm: human GIII-sPLA2 inhibition, confirmation; shares compounds with sPLA2-III inh; recombinant hGIII-sPLA2, BODIPY PC-A2 QFRET fluorescence; inhibition, % at 12.2 µM; actives 34% (n = 2,000);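 active = mean inhibition across triplicates above the hit cutoff set in the earlier primary screen, cut at about 19% in these data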;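 note: 0% = enzyme with DMSO and 100% = DMSO wells lacking enzyme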
BODIPY interf: 535nm fluorescence interference, HGIII-sPLA2 counter-screen. inhibition, % at 12.2 µM. shares compounds with sPLA2-III inh. BODIPY FL product fluorescence interference, QFRET. actives 8.5% (n = 2,000);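 active = average inhibition above the solvent-only control mean plus 3 SD, cut at about 6% in these data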;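 note: 0% = DMSO with substrate plus product and 100% = DMSO with substrate alone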
535nm interf DR: interferes with 535nm fluorescence in dose response counter-screen | shares compounds with sPLA2-III inh | BODIPY FL product fluorescence interference, cell-free | IC50, µM | 240 tested, under 10 active | AID 743455;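 active = IC50 at or below 10 µM; inactive = IC50 above 10 µM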
Active calls of the source: *; i = inactive; / = no result shown. This is a sample that favours compounds with a hit; in the whole collection about 3.4% have one here.

SMILES	PLC-gamma1 inh	sPLA2-III inh	proKLK7 act	ADAM17 inh	PLCb3 inh	ADAM10 inh	sPLA2 confirm	BODIPY interf	others
NC(c1ccccc1)c1csc(NC(=O)NCCc2ccccc2)n1 (configuration not stated)	1	25*	-1	-1	-1	-14	-1	-8
CCOc1cc(CNCC(C)C)c(Cl)cc1OCC(=O)Nc1ccccc1	-1	-6	0	-4	-3	2	/	/
CCc1n[nH]c(=S)n1/N=C/c1ccc(-c2ccc(Br)cc2)o1	1	2	-1	-6	-8	-10	/	/
CCCNC(=O)CN(c1cccc(F)c1)S(C)(=O)=O	6	20*	0	0	-2	-5	-4	2
COc1ccc(-c2c(C)oc3c(CN4CCN(CCO)CC4)c(O)ccc3c2=O)cc1OC	-258	-8	11	-129	-306	i	/	/
CC[C@@H](C)[C@H](NC(=O)Cc1c(C)c2c(cc(C)c3c(C)c(C)oc32)oc1=O)C(=O)O	i	-3	9	-115	i	-448	/	/
COc1ccccc1NC(=S)NC(C)C(c1cccs1)N1CCOCC1 (configuration not stated)	2	25*	0	-5	-10	-13	8	-11
COc1ccc(OC)c(NC(=O)c2ccccc2N(Cc2ccccc2)C(=O)C(C)Cl)c1 (configuration not stated)	-1	13	0	-8	-6	-53	/	/
Cc1nc2ccc(S(=O)(=O)NCC(=O)N(C)Cc3ccccc3F)cc2s1	-1	7	0	-4	-2	-10	/	/
O=C(N/N=C/c1ccccc1O)NC12CC3CC(CC(C3)C1)C2	-1	-16	-11	-5	-12	2	/	/
CCOC(=O)CC[C@@H]1CC[C@]2(CCCN(C(=O)c3ccc4ccccc4n3)C2)O1	0	5	0	-5	0	-8	/	/
O=C(CNC1CCCC1)Nc1cc(Cl)ccc1[N+](=O)[O-]	3	21*	0	-2	-5	-12	14	-5
CCCCCCCCN1C(=O)[C@@H](CC(=O)NCCCOC)C[C@@]2(C(=O)OC)C1=C[C@H](C(C)C)O[C@@H]2C1CC1	5	-7	0	3	3	6	/	/
O=C(Nc1nc2ccccc2[nH]1)c1cc(F)cc(F)c1	-2	24*	1	-1	-13	-2	21*	-2
CCSc1ncc(Cl)c(C(=O)Nc2ccccc2OC)n1	6	21*	0	-10	4	-12	-1	-5
C/C(=N/NC(=O)CN(c1ccccc1)S(=O)(=O)c1ccccc1)c1ccccc1O	-7	24*	-2	3	-7	0	15	-6
CN1CCCCC(NC(=O)C2CCCCC2)C1=O (configuration not stated)	-2	-1	0	-1	2	2	/	/
CC(C)C1Cc2[nH]c(=S)[nH]c(=O)c2C(c2ccc(Cl)cc2)O1 (configuration not stated)	4	20*	-1	-4	0	-1	5	-12
Cc1ccc2c(c1)C(=O)C(=O)N2Cc1ccc(Cl)cc1	-4	21*	0	-2	-5	0	23*	1
CCCCC(=O)NC(c1ccc(C(C)C)cc1)c1ccc2cccnc2c1O (configuration not stated)	-9	13	-1	2	-12	11	/	/
COc1ccc(NS(=O)(=O)c2ccc(O)c(C(=O)OCC(=O)NC(C)C3CC4CCC3C4)c2)cc1 (configuration not stated)	-1	-6	0	-6	-8	-5	/	/
O=C(CCN1C(=O)/C(=C\c2ccccc2)SC1=S)NNC(=O)c1ccccc1O	1	25*	0	1	-2	3	16	-5
COc1ccc(C(=O)NNC(=O)COc2ccc(Cl)cc2)c(OC)c1	-3	25*	0	-3	-8	1	12	-7
CC(C)c1cc(C(=O)NNC(=S)NCc2ccco2)c(O)c(C(C)C)c1	-71	51*	-3	4	-85	-3	57*	4	535nm interf DR=>122
CCNC(=S)NNC(=O)c1nn(C)c(C)c1Cl	0	6	0	0	-5	0	/	/
SMILES	PLC-gamma1 inh	sPLA2-III inh	proKLK7 act	ADAM17 inh	PLCb3 inh	ADAM10 inh	sPLA2 confirm	BODIPY interf	others
O=C(CN(Cc1ccccc1)S(=O)(=O)c1ccccc1)N/N=C/c1ccccc1[N+](=O)[O-]	5	-19	0	4	0	7	/	/
CCCC/C=C1/[C@@H](CC)N(Cc2ccc(OC)cc2OC)C2=N[C@H](c3ccccc3)CC(=O)N21	6	13	/	-8	4	-5	/	/
Cc1cc(C)cc(NC(=O)OC2CC3CC2[C@H]2CCCCN2[C@H]3C)c1 (some centres not stated)	6	4	1	4	-5	-2	/	/
Nc1ccn([C@@H]2O[C@H](C(=O)N3CCN(C(=O)N4CCCCC4)CC3)[C@@H](O)[C@H]2O)c(=O)n1	2	9	0	-1	3	-11	/	/
CN(C)CC(C)(C)CN=Cc1c(O)[nH]c2ccccc12	-1	19*	0	-5	-7	-5	15	-2
CCCN(CCC)C(=O)c1oc2ccccc2c1NC(=O)Cc1cccc(OC)c1	6	20*	0	-2	-5	-9	-2	-19
C[C@H](NC(=O)c1ccco1)C(=O)Nc1nc(-c2ccccn2)cs1	2	3	0	5	-2	-8	/	/
CCCCNC(=O)C[C@H]1C[C@@]2(C(=O)OC)C(=C[C@H](C(C)C)O[C@@H]2C2CC2)N(Cc2ccco2)C1=O	-2	-8	1	0	5	7	/	/
CCc1n[nH]c(=S)n1/N=C/c1cc(Br)c(OC)cc1OC	-6	22*	0	-7	-3	-18	19*	5
CCOc1ccc2[nH]c3c(NCCN(CC)CC)ncnc3c2c1	-263	20*	11	-168	-343	-353	2	-16
Brc1ccc(-c2ccc3c(n2)CCCN3Cc2ccccn2)cc1	-75	6	-1	-15	-86	-71	/	/
CCOC(=O)[C@@]12CCCC3=C1N(CCC3)C(=O)[C@H]2CC(=O)N1CCN(C(=O)c2ccco2)CC1	1	5	0	1	4	-2	/	/
CC(C)CC(N)c1csc(Nc2ccc(C(=O)N(C)Cc3ccccc3)cn2)n1 (configuration not stated)	-16	21*	0	-6	-31	-24	0	-28

High-throughput results: PubChem BioAssay, The Scripps Research Institute Molecular Screening Center
